Laboratory results published in PubChem BioAssay (NCI).
Compounds without any hit were thinned out: in the full panel of roughly 83,000, 20% have a hit.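 Method: cells in 96-well plates; compound added at one concentration; 48 h incubation; percent growth measured; values under 10 scored active.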 A number with no mark means an inactive call. The source made the active and inactive calls.

Legend:
Assay in all cases: NCI-60 one-dose screen, 48 h (100 = growth as untreated, 0 = no growth, -100 = all killed)
Details in all cases: 10 µM unless noted
EKVX NSCLC = tested on: EKVX NSCLC
SN12C renal = tested on: SN12C renal
UO-31 renal = tested on: UO-31 renal
ACHN renal = tested on: ACHN renal
CCRF-CEM leukemia = tested on: CCRF-CEM leukemia
MOLT-4 leukemia = tested on: MOLT-4 leukemia
SR leukemia = tested on: SR leukemia
OVCAR-8 ovarian = tested on: OVCAR-8 ovarian
OVCAR-5 ovarian = tested on: OVCAR-5 ovarian
OVCAR-4 ovarian = tested on: OVCAR-4 ovarian
SK-OV-3 ovarian = tested on: SK-OV-3 ovarian
IGROV1 ovarian = tested on: IGROV1 ovarian
OVCAR-3 ovarian = tested on: OVCAR-3 ovarian
HS 578T breast = tested on: HS 578T breast
NCI/ADR-RES ovarian = tested on: NCI/ADR-RES ovarian
T-47D breast = tested on: T-47D breast
A498 renal = tested on: A498 renal
RPMI-8226 leukemia = tested on: RPMI-8226 leukemia
CAKI-1 renal = tested on: CAKI-1 renal

SMILES	growth (EKVX NSCLC)	growth (SN12C renal)	growth (UO-31 renal)	growth (ACHN renal)	growth (CCRF-CEM leukemia)	growth (MOLT-4 leukemia)	growth (SR leukemia)	growth (OVCAR-8 ovarian)	growth (OVCAR-5 ovarian)	growth (OVCAR-4 ovarian)	growth (SK-OV-3 ovarian)	growth (IGROV1 ovarian)	growth (OVCAR-3 ovarian)	growth (HS 578T breast)	growth (NCI/ADR-RES ovarian)	growth (T-47D breast)	growth (A498 renal)	growth (RPMI-8226 leukemia)	growth (CAKI-1 renal)
C#Cc1nc(C2=C(C)C(=O)/C(=N/OC(C)=O)C2)cs1	97.5%	99%	-92.1% (active)	26.3%	80.8%	87.7%	13.4%	78.3%	99.4%	89.9%	104%	-37.2% (active)	111%	90.7%	1.61% (active)	79.9%			
c1ccc2c(NCCCN3CCOCC3)c3oc4ccccc4c3nc2c1	-19.6% (active)	3.3% (active)	-79.6% (active)	-9% (active)	12%	-4.43% (active)	-12.1% (active)	-71.7% (active)	1.26% (active)	7.86% (active)	-9.67% (active)	-16.7% (active)	-19.6% (active)	5.28% (active)	7.98% (active)	21.1%	-86.9% (active)	-14.4% (active)	
Clc1ccc2c(NCCCn3ccnc3)c3oc4ccccc4c3nc2c1	16.1%	33.2%	36.2%	18.1%	37.4%	13.3%	9.35% (active)	32.1%	38.2%	55%	104%	32.9%	68.4%	61.6%	45%	60.1%	8.07% (active)	26.4%	
Nc1nc(N)c2c(n1)NC(c1ccc(F)cc1)CC(c1ccc(Nc3nc(NCCO)nc(Nc4ccc(Cl)cc4)n3)cc1)=N2 (stereo not given)	42.5%	59.9%	34.8%		-13.8% (active)	-17.5% (active)	-17.9% (active)	29%	72%	3.03% (active)	84%	-25.9% (active)	14.1%	42.8%	64.5%	60%		-37.6% (active)	40.9%
N#Cc1nc(-c2ccccc2)oc1S(=O)(=O)N1CCCCC1	76.1%	62.5%	-82.2% (active)		4.27% (active)	0.441% (active)		89.9%	102%	101%		19.9%	-54.2% (active)	106%	99.3%	49.9%	89.9%	64.6%	17.4%
C#C[C@]1(O)CC[C@H]2[C@@H]3CC=C4c5sc(Nc6ccc(Cl)cn6)nc5CC[C@]4(C)[C@H]3CC[C@@]21C	42.3%	79.5%	40%	53.6%	15.1%	2.85% (active)	7.04% (active)	49.6%	75.8%	65.3%	35.9%	71.5%	74.3%	-2.9% (active)	54.1%	68.8%	-6.58% (active)	-21.2% (active)	
COc1ccc([C@@H]2c3[nH]c4ccccc4c3CC3C(=O)N(C4CCN(Cc5c(F)cccc5F)CC4)CC(=O)N32)c(OC)c1 (stereo not given in full)	51.9% [5.26 µM]	67.5% [5.26 µM]	39.7% [5.26 µM]		58.1% [5.26 µM]	49% [5.26 µM]	79.4% [5.26 µM]	73.4% [5.26 µM]	76.7% [5.26 µM]	69.4% [5.26 µM]		39.8% [5.26 µM]	64.1% [5.26 µM]	45.1% [5.26 µM]		47.1% [5.26 µM]		41.3% [5.26 µM]	40.4% [5.26 µM]
Cc1ccc(C(=O)Nc2cccc(C(F)(F)F)c2)cc1Nc1nc(-c2cnccn2)nc2c1cnn2C	77.3%	64.7%	37.8%	53%	78.2%	43.1%	39.5%	77.3%	39.2%	83.7%	97.9%	52.7%	97.9%	51.2%	75.6%	74.5%		61.8%	
CC(O)C(NC(=O)C1CCCN1C(=O)CNC(=O)C1CC(=O)NCC(=O)NC(Cc2c[nH]c3ccccc23)C(=O)NC(Cc2ccc(O)cc2)C(=O)NCC(=O)NC(CO)C(=O)NC(CCC(N)=O)C(=O)NC(Cc2c[nH]c3ccccc23)C(=O)N1)C(=O)NCC(=O)NC(CCC(N)=O)C(=O)NC(CCCNC(=N)N)C(=O)NC(CC(=O)O)C(=O)O (stereo not given)	100%	101%	83.3%		94.7%	104%	94.5%	101%	110%	99.8%	106%	105%	102%	102%	104%	106%			91.5%
CC(C)Sc1nc(Nc2ccc(S(N)(=O)=O)cc2)c(C#N)c(-c2ccc(F)cc2)n1	50.9%				36.6%	49.9%	-36.9% (active)		67.3%						32.5%			58.1%	
COc1ccc(-c2cc(C(=O)N=Nc3c(O)[nH]c4ccccc34)c3ccccc3n2)cc1OC	91.9%	94.6%	85.2%	102%	100%	102%	102%	98%	91%	99.3%		90.2%	109%	97%	92.1%	87.3%	82.1%		
CCN(CC)c1ccc(C=O)c(OCc2cn(CC(=O)Nc3ccc(Cl)cc3)nn2)c1	82.8%	63.5%	-58.2% (active)	24.3%	72.7%	51.9%	47%	75.3%	91%	70.4%	86.8%	74.7%		87.8%	84.2%	59.8%	89.2%	57.9%	
OC1CCN(CCCOc2c3ccc(Cl)cc3nc3c2oc2ccc(Cl)cc23)CC1	34.7%	23.2%	7.4% (active)	-98.4% (active)	-28.8% (active)	0.17% (active)	-39.3% (active)	27.7%	-28.1% (active)	55%	50.8%	9.03% (active)	46.5%	20.5%	32.4%	52.3%	-7.6% (active)	-8.79% (active)	
CS(=O)(=O)Nc1ccc(-c2nn(-c3ccc(S(C)(=O)=O)cc3)cc2/C=C/C(=O)c2ccc(NC(=O)CO[N+](=O)[O-])cc2)cc1	103%	109%	93.9%	96.1%	111%	107%	92.1%	101%	103%	106%	99.7%	105%	116%	122%	97.3%	102%	110%	111%	
N#Cc1nc(-c2ccccc2)oc1S(=O)(=O)N1CCN(CCc2ccccn2)CC1	89%	77.2%	-42.3% (active)		1.54% (active)	0.215% (active)	-19.2% (active)	84.9%	86.3%	89.7%		10%	31.2%	106%	99.2%	-24.2% (active)	112%	36.1%	
CN(C)CCCNc1c2ccc(Cl)cc2nc2c1oc1ccccc12	-26.7% (active)	6.3% (active)	12.3%			-1.03% (active)	-18.8% (active)	-17.9% (active)	1.91% (active)	8.04% (active)	42%	-13% (active)		37%	2.84% (active)	46.3%	8.64% (active)		6.06% (active)
CS(=O)(=O)c1ccc(-n2cc(/C=C/C(=O)c3ccc(NC(=O)CO[N+](=O)[O-])cc3)c(-c3ccc(Cl)cc3)n2)cc1	90.5%	88%	115%		107%	119%	113%	92.5%	97.7%	114%	89.7%	94.4%		83.6%	94.4%	104%	117%	108%	109%
CN(C)c1ccc(/C=c2\sc3nc4ccccc4n3c2=O)cc1	87%	99.2%	92.2%		13.8%	103%	99.7%	106%	102%	107%	124%	77.2%	124%	101%	107%	83.8%		104%	93.3%
N/C(=N\c1nc2c(Cl)cc(Cl)cc2s1)C(Cl)(Cl)Cl	13.4%	77.9%	45.8%		83.7%	82.8%	85.1%	68.3%	69.5%	67.9%	83.8%	57.8%		22.1%	68.3%	32.3%	-44.4% (active)	15.4%	5.87% (active)
Clc1ccc(Cc2nnc3sc(-c4cccnc4)nn23)cc1	85.2%	100%	71.7%	96.8%	98.9%	97.2%	91.1%	96.6%	94.7%	94.2%	114%	95.4%	107%	101%	81.3%	89.2%	83.9%	97.5%	
Oc1c(Cl)cc(Cl)c2ccc(CN3CCCCC3)nc12	30.6%	42.9%	35.7%	29.4%	18.6%	26.1%	18.8%	23%	55.7%	33.3%		33.9%	27.6%	66.5%	19.3%	48.1%	49.9%	38.1%	
Cn1ccnc1C(=O)/C=C/c1ccc(NC(=O)Nc2ccc(F)cc2)cc1	39.3%	53.8%	56.6%		12.6%	11.6%	3.97% (active)	15.8%	57.7%	76.2%		43.1%	56.5%	17.6%	43.8%	42.8%		13.2%	
O=C(CN1C(=O)/C(=C/c2ccccc2)SC1=S)N1CCOCC1	96.3%	94.7%	71.4%		88%	99.1%	85.8%	102%	97.6%	109%	95.4%	97.4%		106%	106%	77.9%	112%	89.6%	93.7%
CN(C)c1ccc(-c2c(NC(C)(C)C)nc3c(OCCc4ccccc4)cccn23)cc1	8.16% (active)	12.5%	4.11% (active)	17.7%	5.5% (active)	1.16% (active)	-0.837% (active)	18.7%	21.5%	31.3%	8.93% (active)	23.3%	20.2%	23.8%	4.77% (active)	10.1%	24.5%	-27.5% (active)	
COc1ccc2[nH]cc(-c3cc(N)n4nc(-c5c[nH]c6ccc(OC)cc56)cc4n3)c2c1	80.1%	-64% (active)	-22.8% (active)	-31.9% (active)	0.363% (active)	-2.24% (active)	-23.6% (active)	-62.6% (active)	8.81% (active)	-8.27% (active)	144%	44.5%	103%	121%	88.6%	-21.7% (active)	83.1%	-22.7% (active)	
CCCC(=O)NC(c1ccc(N(CC)CC)cc1)c1cc(C)c2cccnc2c1O (stereo not given)	19.2%	26.6%	3.42% (active)		6.15% (active)	8.44% (active)	5.57% (active)	20.5%	58%	40.3%	42%	14.1%	18.6%	50%	6.31% (active)	26.3%		22.6%	18.7%
Cc1cc2nc3c4cc(Cl)ccc4n(CC(=S)NCCN(C)C)c3nc2cc1C	4.02% (active)	40.9%	-68.1% (active)	-96.4% (active)	-49.3% (active)	-60.3% (active)	-43.8% (active)	-66.9% (active)	-42.6% (active)	-24.1% (active)	-16.4% (active)	-74% (active)		51.4%	-56.4% (active)	61.7%		-19.6% (active)	
OC1CCN(CCCOc2c3ccc(Cl)cc3nc3c2oc2ccccc23)CC1	-43.4% (active)	6.58% (active)	-52.1% (active)		2.24% (active)	-21.5% (active)	-38.5% (active)	3.92% (active)	-4.92% (active)	1.3% (active)	7.92% (active)	-18% (active)	0.661% (active)	-6.78% (active)	6.48% (active)	11%	-91.3% (active)	-15.1% (active)	-3.51% (active)
OC1CCc2c(-c3ccc4ncnc(N5CCc6cc(F)c(Cl)cc65)c4c3)cncc21 (stereo not given)	27.1%	39.3%	19%	18.6%	40.3%	21.9%	47.9%	52.9%	46.6%	56.1%		-13.2% (active)	37.6%	27.8%	51.1%	7.03% (active)	-13.1% (active)	15.9%	
